ChEMBL document CHEMBL4513135, “CO-ADD screening of IQOG CSIS (Spain) compounds”
Results with a measured potency or affinity are listed apart.

Assays:
Staphylococcus aureus = details: Concentration 32 ug.mL-1; ASSAY_TEST Inhibition of Bacterial Growth; detection method Absorption (OD600); MEDIA CAMHB; plate type 384well; NBS; CORNING #3640; time 18 hr
Escherichia coli = details: Concentration 32 ug.mL-1; ASSAY_TEST Inhibition of Bacterial Growth; detection method Absorption (OD600); MEDIA CAMHB; plate type 384well; NBS; CORNING #3640; time 18 hr

Row | Structure (SMILES) | Inhibition (Staphylococcus aureus) [%] | Inhibition (Escherichia coli) [%]
1 | Cc1cnc2ccc(Br)cn12 | 2.9 | 6.35
2 | Cn1ccnc1C1C2=C(CC(C)(C)CC2=O)Oc2nc3c(c(N)c21)CCC3 (configuration not stated) | 12 | -19.85
3 | CCOc1nc(N)c(C#N)cc1C#N | 33.34 | -14.2
4 | Cl.OCCCC1CCNCC1 | 22.6 | 13.14
5 | N#CC1=C(N)Oc2c(ccc3ccccc23)C1c1cccc([N+](=O)[O-])c1 (configuration not stated) | 17.39 | -10.4
6 | N#Cc1c(Cl)nc(NC2CCN(Cc3ccccc3)CC2)c(C#N)c1-c1ccccc1 | -0.92 | -18.84
7 | O=C1NC(=S)N/C1=C\c1c[nH]c2ccccc12 | 7.26 | 6.43
8 | c1ccc(COc2ccc3[nH]ccc3c2)cc1 | 4.67 | 3.23
9 | N#Cc1c(-c2ccccc2)c2c(ccc3ccccc32)oc1=O | 27.54 | 15.75
10 | COC(=O)C1CCN(Cc2ccccc2)CC1 | 27.51 | 11.49
11 | C#CCN(C)c1nc(Cl)c(C#N)c(-c2ccccc2)c1C#N | 13.59 | -10.42
12 | COC(=O)C(=Cc1ccccc1)NC(=O)c1ccccc1 | 11.82 | 6.08
13 | CC(=O)O[C@H]1CC[C@H](NC(=O)c2ccccc2)CC1 | 27.4 | -7.44
14 | CC(=O)Nc1nc(Cl)c(C#N)c(-c2ccccc2)c1C#N | 21.15 | -6.98
15 | COc1ccc(C=C2N=C(SC)N(C)C2=O)cc1 | -4.46 | 0.92
16 | CC(C(=O)O)c1c[nH]c2ccccc12 (configuration not stated) | 5.61 | 8.04
17 | COc1ccc2c(c1)cc(CN(C)C)n2C | -0.93 | -1.4
18 | Cl.NC1(C(=O)O)CC1c1cccc(Cl)c1 (configuration not stated) | 12.59 | 12.02

Row | Structure (SMILES) | Inhibition (Staphylococcus aureus) [%] | Inhibition (Escherichia coli) [%]
19 | N#CC1(Br)C(=NBr)Oc2ccc3ccccc3c2C1c1ccccc1 (configuration not stated) | 7.34 | 1.03
20 | C/C(Cc1ccccc1)=N/NC(=O)c1c[nH]c2ccc(O)cc12 | 7.12 | 8.13
21 | Cc1nc(NCc2ccccc2)c2cnn(-c3ccccc3)c2n1 | 7.38 | 5.64
22 | CN(C)c1cccc(C(=O)c2cccc(N(C)C)c2)c1 | 23.31 | 7.89
23 | O=C(O)/C(=C\c1ccccc1)NC(=O)c1ccccc1 | 14.68 | 10.16
24 | COC(=O)C(=Cc1ccc(OC)cc1)NC(=O)c1ccccc1 | 17.26 | 11.52
25 | N#Cc1c(N)nc(N2CCC(Cc3ccccc3)CC2)c(C#N)c1-c1ccccc1 | 8.01 | -15.68
26 | CNC(=O)c1cc2cc(OC)ccc2[nH]1 | 5.66 | -0.98
27 | C#CCNc1nc(N)c(C#N)c(-c2ccccc2)c1C#N | 3.95 | 15.49
28 | O=C(COc1ccc2ccccc2c1)NNCc1c[nH]c2ccccc12 | 3.31 | 7.68
29 | COc1ccc2cc(C=O)c(Cl)nc2c1 | 17.7 | 25.34
30 | O=C(N/N=C/Cc1ccccc1)c1cc2ccccc2n1Cc1ccccc1 | 8.78 | 7.44
31 | N#Cc1cc(C#N)c(N2CCC(O)CC2)nc1N | 5.78 | -26.11
32 | ClCCC1CCN(Cc2ccccc2)CC1 | 26.32 | 16.74
33 | C#CCN(C)c1nc(NCC2CCN(Cc3ccccc3)CC2)c(C#N)c(-c2ccccc2)c1C#N | 6.97 | -2.4
34 | C#CCNc1nc(OC)c(C#N)c(-c2ccccc2)c1C#N | 49.28 | -4
35 | N#Cc1c(Cl)nc(N2CCCCC2)c(C#N)c1-c1ccccc1 | -12.16 | 17.72
36 | Cc1ccc(C2c3ccc4ccccc4c3Oc3nc4c(c(N)c32)CCCC4)cc1.Cl (configuration not stated) | -4.06 | 12.44
